# Reference: ChEMBL document CHEMBL1961873, “Compounds: GSK PKIS; Assays: Nanosyn kinase panel” (2012)
# Legend:
# [1] = target: T1, Mitogen-activated protein kinase 12 (Homo sapiens) (UniProt P53778); settings: at 1 µM;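 further: values are averaged p38gamma kinase inhibition readings, compounds tested at 1 µM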
# T1 sequence (whole entry): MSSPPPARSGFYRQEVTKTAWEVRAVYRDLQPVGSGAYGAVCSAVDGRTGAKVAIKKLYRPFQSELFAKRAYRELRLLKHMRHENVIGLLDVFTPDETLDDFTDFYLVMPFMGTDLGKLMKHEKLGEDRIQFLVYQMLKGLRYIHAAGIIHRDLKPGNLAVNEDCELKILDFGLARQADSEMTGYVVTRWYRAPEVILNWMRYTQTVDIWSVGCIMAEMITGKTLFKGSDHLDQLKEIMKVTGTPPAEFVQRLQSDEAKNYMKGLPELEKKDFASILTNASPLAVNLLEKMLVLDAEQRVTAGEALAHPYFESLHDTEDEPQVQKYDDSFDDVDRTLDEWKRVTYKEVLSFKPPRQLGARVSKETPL
# [2] = target: SRSF protein kinase 1 (Homo sapiens) (UniProt Q96SB4); settings: at 0.1 µM
# [3] = target: SRSF protein kinase 1 (Homo sapiens) (UniProt Q96SB4); settings: at 1 µM
# [4] = target: Phosphatidylinositol 4,5-bisphosphate 3-kinase catalytic subunit alpha isoform (Homo sapiens) (UniProt P42336); settings: at 0.1 µM
# [5] = target: Phosphatidylinositol 4,5-bisphosphate 3-kinase catalytic subunit alpha isoform (Homo sapiens) (UniProt P42336); settings: at 1 µM
# [6] = target: T2, Phosphatidylinositol 4,5-bisphosphate 3-kinase catalytic subunit delta isoform (Homo sapiens) (UniProt O00329); settings: at 0.1 µM
# T2 sequence (whole entry): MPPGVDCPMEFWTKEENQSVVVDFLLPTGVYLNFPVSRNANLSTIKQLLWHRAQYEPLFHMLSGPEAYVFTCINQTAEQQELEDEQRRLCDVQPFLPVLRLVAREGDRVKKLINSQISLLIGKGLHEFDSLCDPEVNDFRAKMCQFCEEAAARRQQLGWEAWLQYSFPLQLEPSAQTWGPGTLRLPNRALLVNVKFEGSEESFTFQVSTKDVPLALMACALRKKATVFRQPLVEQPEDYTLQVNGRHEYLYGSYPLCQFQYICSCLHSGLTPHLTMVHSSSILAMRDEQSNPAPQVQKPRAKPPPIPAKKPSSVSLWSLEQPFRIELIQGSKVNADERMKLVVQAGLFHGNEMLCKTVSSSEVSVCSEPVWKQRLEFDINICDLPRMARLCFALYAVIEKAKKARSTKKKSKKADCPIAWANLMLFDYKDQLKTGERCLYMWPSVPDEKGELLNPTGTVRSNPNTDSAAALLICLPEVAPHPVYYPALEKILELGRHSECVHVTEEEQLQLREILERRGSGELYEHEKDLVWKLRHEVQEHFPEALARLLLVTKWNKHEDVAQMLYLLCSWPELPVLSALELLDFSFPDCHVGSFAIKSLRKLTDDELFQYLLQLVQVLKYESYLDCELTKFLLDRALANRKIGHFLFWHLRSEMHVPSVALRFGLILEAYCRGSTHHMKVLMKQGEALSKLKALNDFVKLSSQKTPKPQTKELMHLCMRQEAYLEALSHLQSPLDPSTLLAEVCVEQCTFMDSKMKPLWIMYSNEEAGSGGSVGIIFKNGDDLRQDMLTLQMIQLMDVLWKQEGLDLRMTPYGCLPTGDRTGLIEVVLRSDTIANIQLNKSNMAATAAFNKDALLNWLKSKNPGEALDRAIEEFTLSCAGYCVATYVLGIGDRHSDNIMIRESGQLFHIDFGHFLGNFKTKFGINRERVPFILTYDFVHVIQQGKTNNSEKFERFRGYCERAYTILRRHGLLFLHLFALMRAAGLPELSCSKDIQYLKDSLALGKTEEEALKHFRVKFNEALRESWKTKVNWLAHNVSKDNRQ
# [7] = target: T2, Phosphatidylinositol 4,5-bisphosphate 3-kinase catalytic subunit delta isoform (Homo sapiens); settings: at 1 µM
# [8] = target: Phosphatidylinositol 4-kinase beta (Homo sapiens) (UniProt Q9UBF8); settings: at 0.1 µM
# [9] = target: Phosphatidylinositol 4-kinase beta (Homo sapiens) (UniProt Q9UBF8); settings: at 1 µM
# [10] = target: Sphingosine kinase 1 (Homo sapiens) (UniProt Q9NYA1); settings: at 0.1 µM
# [11] = target: Sphingosine kinase 1 (Homo sapiens) (UniProt Q9NYA1); settings: at 1 µM
# [12] = target: T3, Sphingosine kinase 2 (Homo sapiens) (UniProt Q9NRA0); settings: at 0.1 µM
# T3 sequence (whole entry): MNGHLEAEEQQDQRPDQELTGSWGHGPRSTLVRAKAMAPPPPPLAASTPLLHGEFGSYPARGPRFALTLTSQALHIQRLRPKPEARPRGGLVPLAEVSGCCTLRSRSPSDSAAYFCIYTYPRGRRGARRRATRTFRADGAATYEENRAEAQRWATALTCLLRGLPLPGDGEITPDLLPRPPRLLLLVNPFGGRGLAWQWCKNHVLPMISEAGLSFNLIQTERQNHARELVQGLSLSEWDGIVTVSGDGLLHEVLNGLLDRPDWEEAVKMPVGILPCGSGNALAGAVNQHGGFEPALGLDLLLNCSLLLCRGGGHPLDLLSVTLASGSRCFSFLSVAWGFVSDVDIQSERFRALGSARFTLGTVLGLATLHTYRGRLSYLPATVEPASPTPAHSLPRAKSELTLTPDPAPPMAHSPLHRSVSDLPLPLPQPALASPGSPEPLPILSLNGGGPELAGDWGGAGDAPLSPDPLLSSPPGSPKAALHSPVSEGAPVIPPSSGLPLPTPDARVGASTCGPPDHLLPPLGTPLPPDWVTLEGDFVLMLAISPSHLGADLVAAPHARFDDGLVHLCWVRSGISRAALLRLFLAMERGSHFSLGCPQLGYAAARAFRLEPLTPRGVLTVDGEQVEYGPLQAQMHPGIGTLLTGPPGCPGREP
# [13] = target: T3, Sphingosine kinase 2 (Homo sapiens); settings: at 1 µM
# [14] = target: Casein kinase II subunit alpha (Homo sapiens) (UniProt P68400); settings: at 0.1 µM
# [15] = target: Casein kinase II subunit alpha (Homo sapiens) (UniProt P68400); settings: at 1 µM
# [16] = target: T4, Inhibitor of nuclear factor kappa-B kinase subunit alpha (Homo sapiens) (UniProt O15111); settings: at 0.1 µM
# T4 sequence (whole entry): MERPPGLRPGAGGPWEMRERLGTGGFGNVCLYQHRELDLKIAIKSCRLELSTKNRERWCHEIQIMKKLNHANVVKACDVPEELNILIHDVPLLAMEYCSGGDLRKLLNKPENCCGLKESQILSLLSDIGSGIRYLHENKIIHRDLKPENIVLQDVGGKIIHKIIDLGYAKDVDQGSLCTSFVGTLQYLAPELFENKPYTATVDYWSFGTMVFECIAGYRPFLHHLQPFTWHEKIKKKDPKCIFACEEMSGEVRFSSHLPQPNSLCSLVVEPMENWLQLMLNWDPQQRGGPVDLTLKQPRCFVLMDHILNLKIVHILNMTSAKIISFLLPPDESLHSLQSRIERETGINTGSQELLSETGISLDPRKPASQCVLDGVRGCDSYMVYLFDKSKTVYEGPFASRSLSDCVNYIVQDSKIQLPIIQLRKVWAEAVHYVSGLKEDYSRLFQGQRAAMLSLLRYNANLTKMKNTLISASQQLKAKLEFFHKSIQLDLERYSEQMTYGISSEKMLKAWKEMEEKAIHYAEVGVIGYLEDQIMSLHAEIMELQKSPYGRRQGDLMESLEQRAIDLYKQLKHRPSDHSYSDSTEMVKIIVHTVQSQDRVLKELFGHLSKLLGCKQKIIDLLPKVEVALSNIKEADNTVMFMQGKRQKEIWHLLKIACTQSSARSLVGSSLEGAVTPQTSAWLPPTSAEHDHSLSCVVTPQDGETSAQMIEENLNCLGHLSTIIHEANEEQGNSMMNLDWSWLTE
# [17] = target: T4, Inhibitor of nuclear factor kappa-B kinase subunit alpha (Homo sapiens); settings: at 1 µM
# [18] = target: T5, Inhibitor of nuclear factor kappa-B kinase subunit beta (Homo sapiens) (UniProt O14920); settings: at 0.1 µM
# T5 sequence (whole entry): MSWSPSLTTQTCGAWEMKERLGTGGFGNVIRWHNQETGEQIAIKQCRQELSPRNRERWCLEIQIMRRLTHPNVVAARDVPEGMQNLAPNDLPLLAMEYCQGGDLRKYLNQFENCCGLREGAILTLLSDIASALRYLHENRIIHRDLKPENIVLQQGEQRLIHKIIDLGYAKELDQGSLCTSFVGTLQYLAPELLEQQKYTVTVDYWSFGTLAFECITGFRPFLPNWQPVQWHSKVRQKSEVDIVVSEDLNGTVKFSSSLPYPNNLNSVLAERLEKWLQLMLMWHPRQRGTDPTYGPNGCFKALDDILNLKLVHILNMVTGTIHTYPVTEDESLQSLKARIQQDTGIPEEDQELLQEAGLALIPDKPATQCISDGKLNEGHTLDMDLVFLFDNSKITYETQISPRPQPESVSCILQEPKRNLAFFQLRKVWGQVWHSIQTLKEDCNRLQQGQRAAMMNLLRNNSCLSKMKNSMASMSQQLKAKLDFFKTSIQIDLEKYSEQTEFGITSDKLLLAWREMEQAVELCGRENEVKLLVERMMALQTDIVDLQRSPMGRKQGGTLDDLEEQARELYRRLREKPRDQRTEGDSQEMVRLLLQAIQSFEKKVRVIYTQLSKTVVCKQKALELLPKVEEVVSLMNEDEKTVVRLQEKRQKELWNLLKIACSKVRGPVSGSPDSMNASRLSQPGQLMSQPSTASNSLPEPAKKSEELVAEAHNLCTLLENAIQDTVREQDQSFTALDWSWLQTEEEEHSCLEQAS
# [19] = target: T5, Inhibitor of nuclear factor kappa-B kinase subunit beta (Homo sapiens); settings: at 1 µM
# [20] = target: T6, Inhibitor of nuclear factor kappa-B kinase subunit epsilon (Homo sapiens) (UniProt Q14164); settings: at 0.1 µM;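 further: mean inhibition of IKKε reported, from the GSK PKIS dataset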
# T6 sequence (whole entry): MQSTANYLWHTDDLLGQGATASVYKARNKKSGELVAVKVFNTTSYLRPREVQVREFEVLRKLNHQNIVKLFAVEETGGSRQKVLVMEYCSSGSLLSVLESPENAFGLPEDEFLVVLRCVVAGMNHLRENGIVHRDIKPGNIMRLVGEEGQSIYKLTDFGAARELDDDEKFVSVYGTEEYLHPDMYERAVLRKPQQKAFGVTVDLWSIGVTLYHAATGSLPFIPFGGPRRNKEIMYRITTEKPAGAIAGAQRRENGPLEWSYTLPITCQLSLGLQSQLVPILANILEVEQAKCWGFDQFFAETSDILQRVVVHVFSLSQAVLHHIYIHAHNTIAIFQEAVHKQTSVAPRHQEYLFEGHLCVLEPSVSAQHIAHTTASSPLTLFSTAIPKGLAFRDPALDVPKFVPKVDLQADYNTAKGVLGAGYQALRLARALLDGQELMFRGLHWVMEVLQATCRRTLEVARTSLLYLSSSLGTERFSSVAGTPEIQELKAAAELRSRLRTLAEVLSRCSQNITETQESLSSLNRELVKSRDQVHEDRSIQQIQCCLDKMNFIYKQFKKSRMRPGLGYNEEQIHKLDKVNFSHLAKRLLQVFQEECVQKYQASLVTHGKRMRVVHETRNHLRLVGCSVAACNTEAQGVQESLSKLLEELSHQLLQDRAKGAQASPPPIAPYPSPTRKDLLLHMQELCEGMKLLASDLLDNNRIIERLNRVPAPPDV
# Chain of Phosphatidylinositol 4,5-bisphosphate 3-kinase catalytic subunit alpha isoform (Homo sapiens) (P42336 whole entry, canonical isoform): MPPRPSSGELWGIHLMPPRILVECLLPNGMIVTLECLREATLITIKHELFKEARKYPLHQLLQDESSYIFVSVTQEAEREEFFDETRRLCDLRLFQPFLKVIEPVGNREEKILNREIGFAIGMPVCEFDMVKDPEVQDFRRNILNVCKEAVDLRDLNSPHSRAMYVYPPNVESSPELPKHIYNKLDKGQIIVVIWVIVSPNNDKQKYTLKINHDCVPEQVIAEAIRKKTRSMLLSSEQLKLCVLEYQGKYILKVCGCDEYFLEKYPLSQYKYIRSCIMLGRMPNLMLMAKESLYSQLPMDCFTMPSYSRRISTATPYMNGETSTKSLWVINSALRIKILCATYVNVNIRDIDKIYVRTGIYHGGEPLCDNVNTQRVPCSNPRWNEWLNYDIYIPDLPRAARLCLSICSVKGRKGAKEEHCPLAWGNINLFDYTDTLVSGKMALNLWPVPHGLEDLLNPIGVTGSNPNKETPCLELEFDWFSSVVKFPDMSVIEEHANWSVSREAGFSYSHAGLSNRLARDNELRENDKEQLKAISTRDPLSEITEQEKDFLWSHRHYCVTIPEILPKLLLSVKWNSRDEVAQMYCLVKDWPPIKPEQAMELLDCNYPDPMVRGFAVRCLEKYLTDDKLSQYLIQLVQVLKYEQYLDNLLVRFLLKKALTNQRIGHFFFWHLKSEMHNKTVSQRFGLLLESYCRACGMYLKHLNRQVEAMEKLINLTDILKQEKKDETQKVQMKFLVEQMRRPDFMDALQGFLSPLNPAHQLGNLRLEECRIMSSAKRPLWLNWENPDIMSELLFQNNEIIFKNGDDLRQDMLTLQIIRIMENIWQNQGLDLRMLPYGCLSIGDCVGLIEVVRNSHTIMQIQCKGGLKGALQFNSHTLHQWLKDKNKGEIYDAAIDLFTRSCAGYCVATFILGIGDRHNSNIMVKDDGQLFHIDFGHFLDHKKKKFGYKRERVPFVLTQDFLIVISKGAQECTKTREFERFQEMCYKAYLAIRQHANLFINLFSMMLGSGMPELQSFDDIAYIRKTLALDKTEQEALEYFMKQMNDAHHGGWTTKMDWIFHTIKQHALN
# Chain of SRSF protein kinase 1 (Homo sapiens) (Q96SB4 whole entry, canonical isoform): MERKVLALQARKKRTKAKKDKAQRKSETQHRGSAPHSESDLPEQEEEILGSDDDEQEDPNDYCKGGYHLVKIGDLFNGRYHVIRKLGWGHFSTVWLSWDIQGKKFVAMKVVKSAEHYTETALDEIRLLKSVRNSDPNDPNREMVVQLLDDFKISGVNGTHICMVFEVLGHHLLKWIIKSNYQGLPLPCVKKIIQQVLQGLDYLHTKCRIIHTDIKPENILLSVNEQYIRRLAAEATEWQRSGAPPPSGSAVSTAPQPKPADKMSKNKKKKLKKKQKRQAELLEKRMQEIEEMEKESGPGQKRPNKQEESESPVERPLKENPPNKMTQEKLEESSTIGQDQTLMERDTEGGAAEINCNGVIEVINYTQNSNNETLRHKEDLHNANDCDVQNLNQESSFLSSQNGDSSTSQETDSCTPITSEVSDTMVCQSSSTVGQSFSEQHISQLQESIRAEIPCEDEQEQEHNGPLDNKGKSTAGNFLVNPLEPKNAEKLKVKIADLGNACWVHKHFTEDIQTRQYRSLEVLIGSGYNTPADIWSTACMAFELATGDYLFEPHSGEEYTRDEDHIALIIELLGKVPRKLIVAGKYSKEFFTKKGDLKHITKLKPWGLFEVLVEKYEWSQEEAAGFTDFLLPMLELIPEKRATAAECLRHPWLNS
# Chain of Phosphatidylinositol 4-kinase beta (Homo sapiens) (Q9UBF8 2-816 limits assumed): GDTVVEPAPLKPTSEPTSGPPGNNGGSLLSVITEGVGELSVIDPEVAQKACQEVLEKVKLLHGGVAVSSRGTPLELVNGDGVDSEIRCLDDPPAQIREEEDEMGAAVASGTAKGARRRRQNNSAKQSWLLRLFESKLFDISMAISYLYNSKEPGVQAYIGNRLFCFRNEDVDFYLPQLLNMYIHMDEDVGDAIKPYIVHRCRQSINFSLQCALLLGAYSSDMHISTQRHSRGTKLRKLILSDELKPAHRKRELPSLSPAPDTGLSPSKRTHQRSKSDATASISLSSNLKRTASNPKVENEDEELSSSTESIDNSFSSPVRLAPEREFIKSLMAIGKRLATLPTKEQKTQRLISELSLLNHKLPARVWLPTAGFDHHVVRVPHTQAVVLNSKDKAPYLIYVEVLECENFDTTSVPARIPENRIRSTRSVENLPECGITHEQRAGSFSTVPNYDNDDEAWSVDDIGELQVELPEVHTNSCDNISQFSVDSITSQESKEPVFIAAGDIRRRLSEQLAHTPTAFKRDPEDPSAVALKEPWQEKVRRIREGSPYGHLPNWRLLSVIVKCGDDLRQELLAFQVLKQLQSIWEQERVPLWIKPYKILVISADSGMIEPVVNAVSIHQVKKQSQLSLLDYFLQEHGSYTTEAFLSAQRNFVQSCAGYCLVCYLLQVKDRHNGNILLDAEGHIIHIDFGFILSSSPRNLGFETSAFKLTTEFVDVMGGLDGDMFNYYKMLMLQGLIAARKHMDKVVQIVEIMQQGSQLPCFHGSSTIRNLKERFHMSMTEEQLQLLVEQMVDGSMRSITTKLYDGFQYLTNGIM
# Chain of Casein kinase II subunit alpha (Homo sapiens) (P68400 whole entry, looked up): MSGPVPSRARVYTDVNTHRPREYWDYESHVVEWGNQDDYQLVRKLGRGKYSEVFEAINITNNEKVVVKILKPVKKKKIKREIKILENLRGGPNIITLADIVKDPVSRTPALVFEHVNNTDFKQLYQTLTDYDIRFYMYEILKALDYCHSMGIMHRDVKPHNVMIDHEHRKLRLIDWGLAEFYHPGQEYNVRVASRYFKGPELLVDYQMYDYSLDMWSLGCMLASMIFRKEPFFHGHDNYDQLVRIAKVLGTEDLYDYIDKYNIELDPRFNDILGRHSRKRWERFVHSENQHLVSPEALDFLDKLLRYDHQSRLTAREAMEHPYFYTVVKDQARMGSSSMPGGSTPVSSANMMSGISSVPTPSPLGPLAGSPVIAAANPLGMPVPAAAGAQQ
# Chain of Sphingosine kinase 1 (Homo sapiens) (Q9NYA1 whole entry): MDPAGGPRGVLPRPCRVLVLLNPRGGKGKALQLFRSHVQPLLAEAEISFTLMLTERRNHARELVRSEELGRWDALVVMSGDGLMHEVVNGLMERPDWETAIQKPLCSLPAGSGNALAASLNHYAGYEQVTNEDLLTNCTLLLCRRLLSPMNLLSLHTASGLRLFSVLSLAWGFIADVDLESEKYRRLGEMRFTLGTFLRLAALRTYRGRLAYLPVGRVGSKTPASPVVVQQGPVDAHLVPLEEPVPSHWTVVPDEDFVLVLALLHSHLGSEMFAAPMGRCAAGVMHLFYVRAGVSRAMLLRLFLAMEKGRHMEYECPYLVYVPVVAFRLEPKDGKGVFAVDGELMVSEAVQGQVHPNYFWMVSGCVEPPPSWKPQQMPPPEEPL
Compound,inhibition [1],inhibition [2],inhibition [3],inhibition [4],inhibition [5],inhibition [6],inhibition [7],inhibition [8],inhibition [9],inhibition [10],inhibition [11],inhibition [12],inhibition [13],inhibition [14],inhibition [15],inhibition [16],inhibition [17],inhibition [18],inhibition [19],inhibition [20]
CCn1c(-c2nonc2N)nc2c(C#CC(C)(C)O)nc(OCCNC)cc21,6.39%,-3.96%,-2.97%,5.21%,4.34%,1.6%,1.55%,-2.53%,3.94%,-1.43%,0.34%,0.23%,3.77%,3.96%,3.67%,8.37%,7.87%,7.32%,8.81%,15.2%
Cc1ccc2c(-c3ccnc(Nc4ccc5c(c4)OCCO5)n3)c(-c3ccc(C(F)(F)F)cc3)nn2n1,0.43%,-1.35%,-3.21%,-1.09%,-0.65%,0.68%,0.76%,6.55%,-2.49%,0%,-4.65%,-0.54%,1.85%,9.31%,1.49%,0.44%,0.46%,-1.92%,-5.04%,4.65%
COc1ccc2ncnc(Nc3ccc(OCc4ccccc4)cc3)c2c1,1.88%,-1.2%,-0.4%,2.14%,1.05%,1.99%,2.84%,1.57%,1.15%,-0.95%,-2.59%,0.06%,0.29%,3.44%,7.23%,2.22%,-0.08%,2.67%,3.67%,3.74%
CN(C)C(=O)O[C@H]1CN[C@H](C#Cc2cc3ncnc(Nc4ccc(OCc5cccc(F)c5)c(Cl)c4)c3s2)C1,1.22%,-0.93%,-1.25%,1.47%,31.7%,1.7%,17.4%,4.95%,-3.29%,0.36%,-2.15%,-0.26%,0.69%,0.63%,0.63%,1.66%,2.62%,3.17%,-7.42%,1.55%
Cc1ccc2c(c1)/C(=N/Nc1ccc(S(N)(=O)=O)cc1)C(=O)N2,-0.05%,-2.83%,-5.98%,-1.13%,8.11%,1.23%,2.01%,6.34%,1.81%,-1.11%,0.07%,0.19%,0.62%,-2.8%,-4.47%,8.72%,4.99%,1.92%,1.12%,-5.56%
[O-][S+]1CCN(Cc2ccc(-c3ccc4ncnc(Nc5ccc(OCc6ccccc6)c(Cl)c5)c4c3)o2)CC1,1.59%,-1.34%,-2.79%,1.57%,0.92%,0.92%,2.1%,-2.13%,-0.85%,1.88%,0.98%,0.01%,2.21%,3.5%,2.9%,2.69%,-1.63%,2.83%,1.96%,1.93%
CC(C)c1ccc(Nc2nccc(-c3cnn4ncccc34)n2)cc1,4.14%,-1.68%,-0.8%,1.41%,4.52%,2.45%,6.78%,2.86%,3.34%,4.11%,7.28%,0.26%,-0.48%,10.7%,43.4%,18.7%,64.1%,7.7%,23%,4.12%
